# Source: paper PMC7862700, “An all-to-all approach to the identification of sequence-specific readers for epigenetic DNA modifications on cytosine”
# How the values were obtained:
# Experiment in all cases: DAPPL (digital affinity profiling via proximity ligation, sequencing); 10 mM Tris-HCl pH 7.5, 50 mM NaCl, 1 mM DTT, 4% glycerol, room temperature, 30 min; GST-TFs on glutathione beads, 16-mer random dsDNA library, 0.1% formaldehyde crosslink after washing; high values mean tight binding
# FEV = molecular target: T1, FEV (Homo sapiens, UniProt Q99581 1-238); details: protein: recombinant; tags: N-terminal GST; dsDNA, one strand shown
# T1 sequence: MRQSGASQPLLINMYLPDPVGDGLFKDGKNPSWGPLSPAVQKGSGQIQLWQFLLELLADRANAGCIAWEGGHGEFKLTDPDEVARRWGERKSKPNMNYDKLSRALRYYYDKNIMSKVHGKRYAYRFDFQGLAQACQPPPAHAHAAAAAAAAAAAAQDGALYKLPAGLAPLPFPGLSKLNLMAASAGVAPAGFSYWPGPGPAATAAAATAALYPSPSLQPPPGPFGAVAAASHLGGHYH
# Method in brief: (§1)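 Human transcription factors were made in yeast as GST fusions, captured on glutathione beads and barcoded with DNA. With a tag-only sample included, the pool was incubated with 200 nmole of a random double-stranded 16-mer DNA library in Tris/NaCl/DTT/glycerol buffer at room temperature for 30 min, then crosslinked with 0.1% formaldehyde after washing, ligated by proximity, amplified and sequenced. For binding signal, each hexamer's read frequency for a factor is divided by its frequency for the tag-only sample.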
# ETV5 = ETV5 (Homo sapiens, UniProt P41161 1-510); details: protein: recombinant; tags: N-terminal GST; dsDNA, one strand shown
# Sequence of ETV5 (P41161 whole entry): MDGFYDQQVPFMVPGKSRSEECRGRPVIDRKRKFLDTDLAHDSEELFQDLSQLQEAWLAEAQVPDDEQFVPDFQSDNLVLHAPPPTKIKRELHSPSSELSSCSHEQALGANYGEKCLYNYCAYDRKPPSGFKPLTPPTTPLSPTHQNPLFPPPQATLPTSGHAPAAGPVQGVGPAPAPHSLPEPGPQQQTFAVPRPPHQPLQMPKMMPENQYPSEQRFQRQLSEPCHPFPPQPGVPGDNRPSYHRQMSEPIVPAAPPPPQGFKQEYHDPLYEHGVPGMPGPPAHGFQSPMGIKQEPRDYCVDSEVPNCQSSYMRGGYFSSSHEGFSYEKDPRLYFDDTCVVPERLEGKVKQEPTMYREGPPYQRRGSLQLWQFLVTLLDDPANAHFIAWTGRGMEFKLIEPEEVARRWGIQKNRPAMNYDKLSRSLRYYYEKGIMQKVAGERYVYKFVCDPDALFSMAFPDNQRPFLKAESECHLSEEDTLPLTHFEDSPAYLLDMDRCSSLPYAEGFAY
# Method in brief: as §1
# HSF1 = HSF1 (Homo sapiens, UniProt Q00613 1-529); details: protein: recombinant; tags: N-terminal GST; chain copies: 3; dsDNA, one strand shown
# Sequence of HSF1 (Q00613 whole entry): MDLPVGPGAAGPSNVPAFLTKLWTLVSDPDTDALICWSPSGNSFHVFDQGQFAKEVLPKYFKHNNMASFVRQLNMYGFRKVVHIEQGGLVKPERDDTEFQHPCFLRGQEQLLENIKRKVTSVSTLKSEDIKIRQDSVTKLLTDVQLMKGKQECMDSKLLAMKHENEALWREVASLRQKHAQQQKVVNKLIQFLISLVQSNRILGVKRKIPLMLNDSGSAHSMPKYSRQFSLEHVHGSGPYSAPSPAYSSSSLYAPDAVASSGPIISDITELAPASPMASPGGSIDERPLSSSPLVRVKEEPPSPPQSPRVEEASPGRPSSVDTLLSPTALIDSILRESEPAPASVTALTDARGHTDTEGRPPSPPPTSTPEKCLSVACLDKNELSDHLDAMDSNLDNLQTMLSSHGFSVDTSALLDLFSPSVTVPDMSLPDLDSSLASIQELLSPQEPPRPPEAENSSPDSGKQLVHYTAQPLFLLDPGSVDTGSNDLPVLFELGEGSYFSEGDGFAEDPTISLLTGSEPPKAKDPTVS
# Method in brief: as §1
# SPIC = molecular target: T2, SPIC (Homo sapiens, UniProt Q8N5J4 1-248); details: protein: recombinant; tags: N-terminal GST; dsDNA, one strand shown
# T2 sequence: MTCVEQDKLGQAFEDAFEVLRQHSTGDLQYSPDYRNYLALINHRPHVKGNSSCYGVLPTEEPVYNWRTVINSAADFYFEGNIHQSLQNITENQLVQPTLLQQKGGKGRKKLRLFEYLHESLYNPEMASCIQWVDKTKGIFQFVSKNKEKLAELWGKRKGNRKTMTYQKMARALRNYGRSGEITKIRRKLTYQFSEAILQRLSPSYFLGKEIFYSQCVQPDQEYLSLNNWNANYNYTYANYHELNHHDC
# Method in brief: as §1
# ELF4 = ELF4 (Homo sapiens, UniProt Q99607 1-663); details: protein: recombinant; tags: N-terminal GST; dsDNA, one strand shown
# Sequence of ELF4 (Q99607 whole entry): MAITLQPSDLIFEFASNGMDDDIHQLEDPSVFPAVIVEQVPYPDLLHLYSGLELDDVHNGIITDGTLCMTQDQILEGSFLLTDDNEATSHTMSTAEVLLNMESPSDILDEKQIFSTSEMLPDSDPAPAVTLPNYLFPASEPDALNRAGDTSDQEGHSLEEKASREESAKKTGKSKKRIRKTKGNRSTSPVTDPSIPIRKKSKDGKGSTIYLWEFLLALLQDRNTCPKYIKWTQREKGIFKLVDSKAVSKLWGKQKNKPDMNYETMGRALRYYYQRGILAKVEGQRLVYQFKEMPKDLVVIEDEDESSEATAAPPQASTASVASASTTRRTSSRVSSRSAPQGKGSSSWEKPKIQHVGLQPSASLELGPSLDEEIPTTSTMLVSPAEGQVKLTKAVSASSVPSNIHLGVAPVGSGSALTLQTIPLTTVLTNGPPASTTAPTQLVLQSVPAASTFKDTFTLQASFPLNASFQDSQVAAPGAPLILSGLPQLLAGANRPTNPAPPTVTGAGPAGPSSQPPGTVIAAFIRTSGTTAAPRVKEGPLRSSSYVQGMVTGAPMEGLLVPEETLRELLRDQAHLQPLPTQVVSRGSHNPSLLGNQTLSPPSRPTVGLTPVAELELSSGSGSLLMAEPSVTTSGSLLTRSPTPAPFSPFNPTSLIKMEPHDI
# Method in brief: as §1
# ELK4 = molecular target: T3, ELK4 (Homo sapiens, UniProt P28324-2 1-405); details: protein: recombinant; tags: N-terminal GST; dsDNA, one strand shown
# T3 sequence: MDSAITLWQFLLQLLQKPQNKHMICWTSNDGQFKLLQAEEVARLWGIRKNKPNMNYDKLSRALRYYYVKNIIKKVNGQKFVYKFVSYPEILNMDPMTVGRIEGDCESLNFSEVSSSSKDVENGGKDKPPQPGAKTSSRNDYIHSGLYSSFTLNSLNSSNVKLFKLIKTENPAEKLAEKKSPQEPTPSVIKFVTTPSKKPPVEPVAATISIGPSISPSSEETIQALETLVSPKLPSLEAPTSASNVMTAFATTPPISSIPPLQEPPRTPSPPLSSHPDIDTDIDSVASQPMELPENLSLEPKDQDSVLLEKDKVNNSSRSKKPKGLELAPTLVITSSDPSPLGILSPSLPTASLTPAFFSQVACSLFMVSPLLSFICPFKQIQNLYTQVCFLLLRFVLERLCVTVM
# Method in brief: as §1
# ETV2 = molecular target: T4, ETV2 (Homo sapiens, UniProt O00321 1-342); details: protein: recombinant; tags: N-terminal GST; dsDNA, one strand shown
# T4 sequence: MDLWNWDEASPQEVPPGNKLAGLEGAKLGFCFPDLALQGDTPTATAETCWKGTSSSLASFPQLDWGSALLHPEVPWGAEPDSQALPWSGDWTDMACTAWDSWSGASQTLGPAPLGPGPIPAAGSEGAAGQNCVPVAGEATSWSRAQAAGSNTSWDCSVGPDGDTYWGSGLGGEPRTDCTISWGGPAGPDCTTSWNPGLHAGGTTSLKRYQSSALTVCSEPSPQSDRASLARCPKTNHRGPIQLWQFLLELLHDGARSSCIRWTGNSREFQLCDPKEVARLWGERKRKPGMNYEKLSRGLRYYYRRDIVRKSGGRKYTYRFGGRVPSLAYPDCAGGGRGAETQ
# Method in brief: as §1
# ELF3 = molecular target: T5, ELF3 (Homo sapiens, UniProt P78545 1-371); details: protein: recombinant; tags: N-terminal GST; dsDNA, one strand shown
# T5 sequence: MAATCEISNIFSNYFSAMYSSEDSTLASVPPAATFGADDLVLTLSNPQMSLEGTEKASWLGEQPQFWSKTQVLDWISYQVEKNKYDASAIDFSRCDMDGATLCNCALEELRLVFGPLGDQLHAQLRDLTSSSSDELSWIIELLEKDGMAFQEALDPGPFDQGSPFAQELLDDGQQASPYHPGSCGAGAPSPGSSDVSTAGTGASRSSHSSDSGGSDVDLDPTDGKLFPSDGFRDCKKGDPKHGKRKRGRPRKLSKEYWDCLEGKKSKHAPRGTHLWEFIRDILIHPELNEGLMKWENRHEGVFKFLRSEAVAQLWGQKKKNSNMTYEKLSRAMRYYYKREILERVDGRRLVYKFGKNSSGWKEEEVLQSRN
# Method in brief: as §1
# CRX = CRX (Homo sapiens, UniProt O43186 1-299); details: protein: recombinant; tags: N-terminal GST; dsDNA, one strand shown
# Sequence of CRX (O43186 whole entry): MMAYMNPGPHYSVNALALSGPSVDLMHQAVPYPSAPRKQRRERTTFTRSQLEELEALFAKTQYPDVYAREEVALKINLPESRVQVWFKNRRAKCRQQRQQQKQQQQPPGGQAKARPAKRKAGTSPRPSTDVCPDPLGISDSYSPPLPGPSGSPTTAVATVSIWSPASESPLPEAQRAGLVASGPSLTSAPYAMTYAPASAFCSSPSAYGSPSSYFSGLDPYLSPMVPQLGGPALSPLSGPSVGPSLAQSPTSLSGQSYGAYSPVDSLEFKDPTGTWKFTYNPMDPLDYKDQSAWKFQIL
# Method in brief: as §1
# ETV1 = ETV1 (Homo sapiens, UniProt P50549 1-477); details: protein: recombinant; tags: N-terminal GST; dsDNA, one strand shown
# Sequence of ETV1 (P50549 whole entry): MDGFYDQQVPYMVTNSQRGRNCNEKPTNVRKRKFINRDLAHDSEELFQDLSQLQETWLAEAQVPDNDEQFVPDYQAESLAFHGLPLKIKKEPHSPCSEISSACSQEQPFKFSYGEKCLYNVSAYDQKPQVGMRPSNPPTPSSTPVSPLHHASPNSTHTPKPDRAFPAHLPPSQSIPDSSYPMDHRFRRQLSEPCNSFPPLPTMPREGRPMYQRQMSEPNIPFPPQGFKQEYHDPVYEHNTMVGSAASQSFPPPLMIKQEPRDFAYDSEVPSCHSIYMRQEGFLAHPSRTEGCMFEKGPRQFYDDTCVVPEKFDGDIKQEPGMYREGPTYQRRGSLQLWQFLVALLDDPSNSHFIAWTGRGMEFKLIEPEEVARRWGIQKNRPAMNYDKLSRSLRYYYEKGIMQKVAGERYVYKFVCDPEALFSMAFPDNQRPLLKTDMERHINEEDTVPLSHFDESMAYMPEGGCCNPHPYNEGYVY
# Method in brief: as §1
# ERF = molecular target: T6, ERF (Homo sapiens, UniProt P50548 1-548); details: protein: recombinant; tags: N-terminal GST; dsDNA, one strand shown
# T6 sequence: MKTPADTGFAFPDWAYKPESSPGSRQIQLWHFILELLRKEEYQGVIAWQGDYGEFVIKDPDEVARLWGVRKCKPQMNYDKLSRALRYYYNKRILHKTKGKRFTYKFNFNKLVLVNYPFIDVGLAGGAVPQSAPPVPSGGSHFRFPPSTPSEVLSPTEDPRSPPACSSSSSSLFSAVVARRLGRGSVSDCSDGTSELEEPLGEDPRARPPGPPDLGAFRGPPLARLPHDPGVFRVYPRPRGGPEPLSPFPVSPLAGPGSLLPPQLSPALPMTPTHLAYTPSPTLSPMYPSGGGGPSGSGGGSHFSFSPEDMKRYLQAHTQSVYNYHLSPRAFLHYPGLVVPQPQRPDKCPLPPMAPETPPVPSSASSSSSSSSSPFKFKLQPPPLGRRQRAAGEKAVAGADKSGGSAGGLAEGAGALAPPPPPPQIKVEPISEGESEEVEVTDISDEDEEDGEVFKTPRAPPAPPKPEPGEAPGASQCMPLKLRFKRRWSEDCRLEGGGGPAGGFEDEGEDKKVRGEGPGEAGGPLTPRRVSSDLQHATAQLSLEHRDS
# Method in brief: as §1
# ETV3L = molecular target: T7, ETV3L (Homo sapiens, UniProt Q6ZN32 1-361); details: protein: recombinant; tags: N-terminal GST; dsDNA, one strand shown
# T7 sequence: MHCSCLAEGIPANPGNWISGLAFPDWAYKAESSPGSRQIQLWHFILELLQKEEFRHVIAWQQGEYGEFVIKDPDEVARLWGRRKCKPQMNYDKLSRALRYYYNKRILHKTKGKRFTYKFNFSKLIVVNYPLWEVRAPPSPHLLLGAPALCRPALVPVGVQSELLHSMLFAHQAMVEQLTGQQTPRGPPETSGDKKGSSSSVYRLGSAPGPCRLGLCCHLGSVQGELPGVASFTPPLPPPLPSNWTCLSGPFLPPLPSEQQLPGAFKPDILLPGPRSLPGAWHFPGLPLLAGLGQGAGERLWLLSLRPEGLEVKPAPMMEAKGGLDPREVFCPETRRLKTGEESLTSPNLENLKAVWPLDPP
# Method in brief: as §1
# ETS2 = molecular target: T8, ETS2 (Homo sapiens, UniProt P15036 1-469); details: protein: recombinant; tags: N-terminal GST; dsDNA, one strand shown
# T8 sequence: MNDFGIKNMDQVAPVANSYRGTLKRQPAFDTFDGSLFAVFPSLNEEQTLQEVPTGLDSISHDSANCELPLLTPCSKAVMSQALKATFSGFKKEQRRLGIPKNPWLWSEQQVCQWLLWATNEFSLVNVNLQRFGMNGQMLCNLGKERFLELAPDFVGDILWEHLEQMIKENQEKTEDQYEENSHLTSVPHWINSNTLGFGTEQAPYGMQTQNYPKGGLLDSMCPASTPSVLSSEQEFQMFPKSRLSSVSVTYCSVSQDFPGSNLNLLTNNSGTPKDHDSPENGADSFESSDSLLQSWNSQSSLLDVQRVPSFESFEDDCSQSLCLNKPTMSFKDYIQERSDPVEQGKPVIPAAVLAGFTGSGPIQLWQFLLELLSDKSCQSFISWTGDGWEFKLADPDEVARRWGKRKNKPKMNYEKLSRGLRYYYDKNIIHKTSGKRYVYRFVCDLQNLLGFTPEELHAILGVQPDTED
# Method in brief: as §1
# SPDEF = molecular target: T9, SPDEF (Homo sapiens, UniProt O95238 1-335); details: protein: recombinant; tags: N-terminal GST; dsDNA, one strand shown
# T9 sequence: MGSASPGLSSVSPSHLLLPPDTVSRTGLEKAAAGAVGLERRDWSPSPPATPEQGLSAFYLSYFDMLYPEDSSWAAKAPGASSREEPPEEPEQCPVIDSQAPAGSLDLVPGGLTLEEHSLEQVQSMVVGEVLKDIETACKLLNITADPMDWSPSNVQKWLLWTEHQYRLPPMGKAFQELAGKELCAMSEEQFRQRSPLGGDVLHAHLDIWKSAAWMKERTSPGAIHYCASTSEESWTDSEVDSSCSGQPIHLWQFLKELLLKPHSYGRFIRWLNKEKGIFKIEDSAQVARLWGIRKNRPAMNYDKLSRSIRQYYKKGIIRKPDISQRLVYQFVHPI
# Method in brief: as §1
# ETV7 = molecular target: T10, ETV7 (Homo sapiens, UniProt Q9Y603 1-341); details: protein: recombinant; tags: N-terminal GST; dsDNA, one strand shown
# T10 sequence: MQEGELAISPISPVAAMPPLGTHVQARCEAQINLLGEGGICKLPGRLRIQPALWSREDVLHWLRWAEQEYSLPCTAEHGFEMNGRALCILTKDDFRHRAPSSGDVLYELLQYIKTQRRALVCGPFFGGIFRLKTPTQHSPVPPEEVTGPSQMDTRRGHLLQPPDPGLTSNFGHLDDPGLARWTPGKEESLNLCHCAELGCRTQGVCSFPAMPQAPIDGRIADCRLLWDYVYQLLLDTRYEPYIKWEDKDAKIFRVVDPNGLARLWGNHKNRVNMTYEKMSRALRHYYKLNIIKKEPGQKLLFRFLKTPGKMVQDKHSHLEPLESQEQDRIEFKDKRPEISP
# Method in brief: as §1
# ELF5 = molecular target: T11, ELF5 (Homo sapiens, UniProt Q9UKW6-2 1-255); details: protein: recombinant; tags: N-terminal GST; dsDNA, one strand shown
# T11 sequence: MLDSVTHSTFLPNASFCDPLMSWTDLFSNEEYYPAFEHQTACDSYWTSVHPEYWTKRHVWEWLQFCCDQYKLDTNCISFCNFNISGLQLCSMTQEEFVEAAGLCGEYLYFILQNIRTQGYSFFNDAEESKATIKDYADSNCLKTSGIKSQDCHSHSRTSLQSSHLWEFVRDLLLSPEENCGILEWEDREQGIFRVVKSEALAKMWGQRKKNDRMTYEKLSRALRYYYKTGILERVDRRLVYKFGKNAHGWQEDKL
# Method in brief: as §1
# ETV3 = molecular target: T12, ETV3 (Homo sapiens, UniProt P41162-2 1-143); details: protein: recombinant; tags: N-terminal GST; dsDNA, one strand shown
# T12 sequence: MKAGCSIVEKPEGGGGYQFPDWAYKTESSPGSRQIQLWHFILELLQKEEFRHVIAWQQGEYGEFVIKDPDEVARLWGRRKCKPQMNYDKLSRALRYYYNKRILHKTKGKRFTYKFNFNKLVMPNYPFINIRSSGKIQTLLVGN
# Method in brief: as §1
# ETV6 = ETV6 (Homo sapiens, UniProt P41212 1-452); details: protein: recombinant; tags: N-terminal GST; dsDNA, one strand shown
# Sequence of ETV6 (P41212 whole entry): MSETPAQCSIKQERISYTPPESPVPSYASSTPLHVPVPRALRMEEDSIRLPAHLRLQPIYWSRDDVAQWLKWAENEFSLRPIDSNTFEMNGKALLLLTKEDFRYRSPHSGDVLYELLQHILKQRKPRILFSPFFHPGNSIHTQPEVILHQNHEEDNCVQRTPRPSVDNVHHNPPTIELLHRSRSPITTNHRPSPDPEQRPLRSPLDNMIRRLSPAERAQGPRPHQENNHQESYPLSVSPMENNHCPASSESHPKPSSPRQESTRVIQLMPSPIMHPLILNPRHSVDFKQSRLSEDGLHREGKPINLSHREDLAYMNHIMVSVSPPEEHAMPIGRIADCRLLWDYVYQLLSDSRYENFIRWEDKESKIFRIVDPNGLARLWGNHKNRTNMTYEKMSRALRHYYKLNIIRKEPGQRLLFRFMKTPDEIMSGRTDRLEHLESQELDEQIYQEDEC
# Method in brief: as §1
sequence,measurement,setting,value
TTTCAT,binding signal,FEV,"1.12 fold enrichment (6-mer frequency, TF over GST control)"
same,binding signal,ETV5,"1.09 fold enrichment (6-mer frequency, TF over GST control)"
same,binding signal,HSF1,"1.13 fold enrichment (6-mer frequency, TF over GST control)"
same,binding signal,SPIC,"1.11 fold enrichment (6-mer frequency, TF over GST control)"
same,binding signal,ELF4,"1.2 fold enrichment (6-mer frequency, TF over GST control)"
same,binding signal,ELK4,"1.19 fold enrichment (6-mer frequency, TF over GST control)"
same,binding signal,ETV2,"1.1 fold enrichment (6-mer frequency, TF over GST control)"
same,binding signal,ELF3,"1.11 fold enrichment (6-mer frequency, TF over GST control)"
same,binding signal,CRX,"1.18 fold enrichment (6-mer frequency, TF over GST control)"
same,binding signal,ETV1,"1.16 fold enrichment (6-mer frequency, TF over GST control)"
same,binding signal,ERF,"1.25 fold enrichment (6-mer frequency, TF over GST control)"
same,binding signal,ETV3L,"1.15 fold enrichment (6-mer frequency, TF over GST control)"
same,binding signal,ETS2,"1.17 fold enrichment (6-mer frequency, TF over GST control)"
same,binding signal,SPDEF,"1.2 fold enrichment (6-mer frequency, TF over GST control)"
same,binding signal,ETV7,"1.2 fold enrichment (6-mer frequency, TF over GST control)"
same,binding signal,ELF5,"1.23 fold enrichment (6-mer frequency, TF over GST control)"
same,binding signal,ETV3,"1.22 fold enrichment (6-mer frequency, TF over GST control)"
same,binding signal,ETV6,"1.13 fold enrichment (6-mer frequency, TF over GST control)"
